Source: PubChem
Compounds with a hit are over-represented: about 19% of the library has one in this group of screens.
TDP1 cell noCPT = qHTS for Inhibitors of human tyrosyl-DNA phosphodiesterase 1 (TDP1): qHTS in cells in absence of CPT; DT40 Tdp1-/- hTDP1 cells, no CPT, ATP luminescence, 48 h; 420,000 compounds, 15% hits; Potency, µM (top dose mostly 46.2 µM), actives largely listed as inhibitors; AID 686978, 2013; note: nearly all actives have a fitted effect of over 55% in size
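Seeded 400 DT40-hTDP1 cells/well (vehicle DMSO, no 20 nM CPT); pinned compounds; ≥48 hr at 37 °C; CellTiter-Glo luminescence as viability measure.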
SW480 rerep = A quantitative high throughput screen for small molecules that induce DNA re-replication in SW480 colon adenocarcinoma cells; 340,000 compounds, 1.8% hits; AID 624297, 2012; Potency, µM (series often up to 46.1 µM), usual class: activators; SW480 DNA re-replication, Hoechst DNA content imaging, 48 h; note: nearly all actives have a fitted effect of over 55% in size
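First, 250 cells per well were seeded. Next, compound or vehicle (23 nL) was pinned in, plates sat 48 hr at 37 C. Finally Hoechst was added for 40 min before fluorescence scanning.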
IL-1B inflam inh = qHTS for Inhibitors of Inflammasome Signaling: IL-1-beta AlphaLISA Primary Screen; THP-1 LPS/ATP IL-1B secretion, AlphaLISA, 16 h; active compounds read low; activity change, % at 57.5 µM; 360,000 compounds, 4.7% hits; AID 743279, 2014; in the data active = activity change below about -50%; inconclusive = mostly about -30% to -49%
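Secreted IL-1B measured by AlphaLISA bead assay after 16 h compound exposure of THP-1 cells; compounds (final up to 57.5 uM) added 1 h before LPS (250 ng/mL) and ATP (1.25 mM) stimulation; lower signal means less secretion.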
Chronic BCR inh = qHTS Assay to Find Inhibitors of Chronic Active B-Cell Receptor Signaling | 340,000 compounds, 0.05% hits | Potency, µM (titrated, usually from 46.1 µM), usual class: inhibitors | ABC-DLBCL IkBa-CBG/CBR reporter, luminescence ratio, 4 h; active = well fitted inhibition curve with a large enough effect in the signal ratio, with a control signal flat, not every such curve was filed as active; inconclusive = small, poorly fitted or top-dose-only effect, or effect the other way, or a change in a side signal; the % refers to the signal ratio
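TMD8 ABC-DLBCL cells carrying doxycycline-inducible green luciferase fused to IkappaBalpha plus unfused red luciferase were exposed to compounds (up to 46 uM) for 4 hrs at 37C. Activity came from the overlap-corrected green/red luminescence ratio.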
DT40 TDP1 CPT = qHTS for Inhibitors of human tyrosyl-DNA phosphodiesterase 1 (TDP1): qHTS in cells in presence of CPT; chicken DT40 Tdp1-/-;hTDP1 cells + 20 nM CPT, ATP luminescence, 48 h; Potency, µM (titrated, usually from 46.2 µM), most hits filed as inhibitors; 420,000 compounds, 12% hits; AID 686979, 2013; note: nearly all actives have a fitted effect of over 55% in size
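Chicken DT40 Tdp1-/- cells stably complemented with human TDP1 were seeded at 400 cells/well in medium containing 20 nM camptothecin, exposed to pin-transferred compounds, and grown at 37 °C for at least 48 hr. Viability was read as ATP luminescence.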
MCF10A rereplic = A quantitative high throughput screen for small molecules that induce DNA re-replication in MCF 10a normal breast cells. MCF 10A DNA re-replication, Hoechst nuclear intensity, 48 h. Potency, µM (doses to about 46.1 µM), actives largely listed as activators. 350,000 compounds, 2.9% hits; note: nearly all actives have a fitted effect of over 50% in size
Large screens that a line does not name were inactive; ! = a repeat was not active. Unless noted, calls come from the whole dose curve; as a rule, active = well fitted curve in the direction sought with a large enough effect; inconclusive = small, poorly fitted or top-dose-only effect, or another doubt; inactive = no such curve, though single readings can be large; an effect the other way counts as inactive or inconclusive.

COc1ccc(CNc2cc(-c3cccc(NS(C)(=O)=O)c3)ncn2)c(OC)c1	DT40 TDP1 CPT inconclusive (no result: SW480 rerep, IL-1B inflam inh, Chronic BCR inh, MCF10A rereplic)
COc1cccc(NC(=O)CN2CCN(S(=O)(=O)c3ccc(F)cc3)CC2)c1	none
CCOC(=O)N1CCN(C(=O)CSCC(=O)Nc2nc(-c3ccc(OC)cc3)cs2)CC1	TDP1 cell noCPT 21µM, DT40 TDP1 CPT inconclusive, MCF10A rereplic inconclusive
C=CCc1c(C)nc(-c2ccccc2)nc1N/N=C/c1ccncc1	SW480 rerep 23.1µM, Chronic BCR inh inconclusive, DT40 TDP1 CPT inconclusive
Cc1ccc2nc(/C(C#N)=C/c3cn[nH]c3-c3ccc(F)cc3)[nH]c2c1	TDP1 cell noCPT 18µM, SW480 rerep inconclusive, IL-1B inflam inh inconclusive, DT40 TDP1 CPT inconclusive, MCF10A rereplic 13µM
O=C(COC(=O)COc1ccccc1)Nc1ncc([N+](=O)[O-])s1	TDP1 cell noCPT inconclusive, Chronic BCR inh inconclusive, DT40 TDP1 CPT 23µM
O=C1[C@@H](Oc2ccccc2)[C@@H](c2ccccc2)N1c1ccccc1	MCF10A rereplic inconclusive
Cc1ccc(-c2nc3ncccc3o2)cc1NC(=O)c1ccccc1	none
Cc1ccc(NC(=O)c2ccc(OCc3c(C)noc3C)cc2)cc1C	TDP1 cell noCPT inconclusive, IL-1B inflam inh -88, DT40 TDP1 CPT inconclusive
Cc1ccc(C(=O)NNc2c3ccccc3nc3ccccc23)cc1	TDP1 cell noCPT 10.3µM, IL-1B inflam inh -97.9, DT40 TDP1 CPT 13µM
NC(=S)Nc1cccc2cccnc12	none
COc1ccc(CNC(=O)CCC2N=C3c4ccccc4N=C(SCC(=O)NCCc4ccc(OC)c(OC)c4)N3C2=O)cc1 (centres undefined)	TDP1 cell noCPT inconclusive (no result: SW480 rerep, IL-1B inflam inh, MCF10A rereplic)
COc1ccc(OCC(=O)N2CCCC(CO)(CCOc3ccccc3)C2)cc1 (centres undefined)	none
CN(C)CC/C=C1\c2cc(F)ccc2CSc2ccccc21	TDP1 cell noCPT inconclusive, IL-1B inflam inh -57, Chronic BCR inh inconclusive, DT40 TDP1 CPT inconclusive
NCC/C=C1/c2ccccc2CSc2ccccc21	TDP1 cell noCPT 35µM, SW480 rerep inconclusive, DT40 TDP1 CPT 25µM
Cc1cc(-c2ccccc2)nc(N/N=C/c2ccc(O)cc2O)n1	TDP1 cell noCPT 18µM, SW480 rerep inconclusive, IL-1B inflam inh -89, DT40 TDP1 CPT inconclusive
N#CC1=C(N)NC(SCC(=O)Nc2ccc(Br)cc2)=C(C#N)C12CCCCC2	TDP1 cell noCPT inconclusive, IL-1B inflam inh inconclusive, Chronic BCR inh inconclusive, DT40 TDP1 CPT 25.9µM, MCF10A rereplic inconclusive
COc1ccc(C(=O)CCC(=O)N2CCN(c3ccc(N4CCOCC4)nn3)CC2)cc1	none
CCN1CCN(c2nc(Nc3ccccc3)nc(N)c2[N+](=O)[O-])CC1	Chronic BCR inh inconclusive
CN(C)c1ccc(/C=N/NC(=O)c2ccc(CN3C(=O)c4cccc5cccc3c45)cc2)cc1	none (no result: TDP1 cell noCPT, SW480 rerep, IL-1B inflam inh, DT40 TDP1 CPT, MCF10A rereplic)
Cc1ccc(NCc2nnc(SCC(=O)NNC(=O)Cc3ccccc3)n2C)cc1	none
O=c1c2cc(NC(=S)NC3CC3)ccc2nc2n1CCCCC2	none
CC(C)C(NC(=O)c1c(F)cccc1F)C(=O)N1CCN(c2ncccn2)CC1 (centres undefined)	none
O=[N+]([O-])c1ccc(Sc2nnnn2-c2ccccc2)c(Cl)c1	TDP1 cell noCPT 21µM, SW480 rerep inconclusive, Chronic BCR inh inconclusive, DT40 TDP1 CPT inconclusive, MCF10A rereplic 4.1µM
COc1cc(OC)cc(-c2sc3ccc(OC)cc3c2C#CC2(N)CCCCC2)c1	TDP1 cell noCPT 14.6µM, SW480 rerep 18.4µM, IL-1B inflam inh inconclusive, DT40 TDP1 CPT inconclusive, MCF10A rereplic 14.6µM
Cc1cc(-n2c(C)cc(C(=O)COc3cc(F)ccc3[N+](=O)[O-])c2C)no1	TDP1 cell noCPT 15µM, SW480 rerep 13µM, Chronic BCR inh inconclusive, DT40 TDP1 CPT inconclusive, MCF10A rereplic inconclusive
N#Cc1nc(-c2ccc(OCc3ccc(Cl)cc3)cc2)oc1N1CCCC1	TDP1 cell noCPT inconclusive (no result: SW480 rerep, IL-1B inflam inh, Chronic BCR inh, MCF10A rereplic)
Cc1ccc2oc(-c3ccc(Cl)c(NC(=O)c4ccc(-c5ccccc5[N+](=O)[O-])o4)c3)nc2c1	none (no result: SW480 rerep, IL-1B inflam inh, Chronic BCR inh, MCF10A rereplic)
COc1ccccc1C(CNC(=O)CCNS(=O)(=O)c1ccc(Br)cc1)N1CCCC1 (centres undefined)	TDP1 cell noCPT inconclusive, SW480 rerep 6.5µM, DT40 TDP1 CPT inconclusive (no result: Chronic BCR inh)
O=C(c1cn[nH]c1)N1CCc2c([nH]c3ccccc23)C1c1c(F)cccc1Cl (centres undefined)	TDP1 cell noCPT inconclusive, IL-1B inflam inh -52.5, DT40 TDP1 CPT inconclusive, MCF10A rereplic inconclusive
Cc1ccc(CNC(=O)CSc2nc3ccsc3c(=O)n2Cc2ccccn2)cc1	none
Cc1cccc(-n2ccnc2SCC(=O)Nc2nccs2)c1C	TDP1 cell noCPT 16µM, DT40 TDP1 CPT inconclusive
O=C1CCC(C(=O)N2CCCCO2)CN1Cc1cccc(F)c1 (centres undefined)	none
COc1cc(C(=O)N2CCCCCCC2)ccc1OC1CCN(C(C)=O)CC1	TDP1 cell noCPT inconclusive
CC(C)(C)c1ccc(C(=O)N2CCC2(C)C(=O)Nc2cccc(C#N)c2)cc1 (centres undefined)	TDP1 cell noCPT 16µM, DT40 TDP1 CPT 16µM (no result: SW480 rerep, Chronic BCR inh, MCF10A rereplic)
CCn1nc(NC(=O)COC)c2cc3cc(C)ccc3nc21	SW480 rerep 23.1µM
Cc1ccc(C2(CCN)CCOC(C(C)C)C2)cc1 (centres undefined)	TDP1 cell noCPT inconclusive, Chronic BCR inh inconclusive, DT40 TDP1 CPT 23µM
O=S(=O)(NCC1(N2CCOCC2)CCCCC1)c1ccc(Cl)cc1C(F)(F)F	TDP1 cell noCPT inconclusive, DT40 TDP1 CPT inconclusive
COC(CNC(=O)CN1CCN(Cc2ccccc2F)C1=O)OC	none
Cc1ccc(N=Cc2nc(-c3ccc(C)cc3)oc2O)cc1	SW480 rerep inconclusive, MCF10A rereplic 6.51µM
O=C(COc1ccc(Br)cc1CNCCc1ccccc1)NCc1ccccc1	TDP1 cell noCPT 7.31µM, SW480 rerep inconclusive, IL-1B inflam inh inconclusive, Chronic BCR inh inconclusive, DT40 TDP1 CPT 11.6µM, MCF10A rereplic inconclusive
CCC(C)(C)n1nnnc1C(c1cccs1)N1CCCCC1 (centres undefined)	TDP1 cell noCPT 18µM, DT40 TDP1 CPT inconclusive
C=C1C(=O)C23CCC4C(C)(C(=O)OC)CCCC4(C)C2CCC1(O)C3 (centres undefined)	TDP1 cell noCPT 0.52µM, SW480 rerep 1.2µM, IL-1B inflam inh -103, DT40 TDP1 CPT 0.65µM, MCF10A rereplic 2.3µM (no result: Chronic BCR inh)
